From PubChem BioAssay
FUS yeast rescue: suppressors of FUS proteinopathy in yeast; S. cerevisiae FUS-expressing, growth rescue, OD600, 24 h; Potency, µM (doses to about 76.6 µM), usual class: activators; hit rate 0.24% among 390,000; AID 1347120;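 also: plate controls were DMSO vehicle for no effect and reference control for full effect; nearly all actives have a fitted effect of over 55% in size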
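Compound concentration series was pinned onto galactose-induced FUS-expressing yeast seeded at OD 0.005. Plates sat 24hr at 30C; absorbance at 600 nm gave growth. DMSO served as background control.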
gsp antagonist: antagonizes gsp, the McCune-Albright syndrome mutation; AID 624288; gsp-mutant cells, cAMP HTRF, 30 min; hit rate 0.4% among 340,000; Potency, µM (series often up to 76.9 µM), for the others: at the top dose activity change, negative = inhibition, usual class: inhibitors; calls by dose curve; cell line not stated here;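 also: intracellular cAMP measured with PDE inhibitor Ro 20-1724 present during compound exposure; % is scaled to controls: 0 for no effect and ±100 for the full control effect; nearly all actives have a fitted effect of over 65% in size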
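Measurement of cellular cAMP by homogeneous time-resolved fluorescence following a 30 min compound exposure at 37C. The PDE inhibitor […] was present throughout; the assay buffer was DPBS with 0.05% BSA and 0.005% Tween 20.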
Mito fusion act: blocks mitochondrial division or promotes mitochondrial fusion; S. cerevisiae fusion-defective mutant growth rescue, CellTiterGlo 48 h; hit rate 0.23% among 320,000; Potency, µM (titrated, usually from 46.1 µM), without a hit: top-dose growth rescue (activation), usual class: activators; also: % of control where 0% means no effect; nearly all actives have a fitted effect of over 45% in size
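Luminescent cell viability in 1536-well qHTS format served as the measure of rescued growth in ts fusion-mutant S. cerevisiae cultured on non-fermentable YPEG for 48 hours at 37C.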
gsp agonist: agonists of gsp mutant (McCune-Albright syndrome) | gsp mutant cells, cAMP HTRF, 30 min | Potency, µM (series often up to 76.9 µM), inactives show at the highest dose activation (cAMP increase), hits mostly activators | hit rate 0.13% among 340,000 | AID 624287; active = well fitted activation curve with a large enough effect; inconclusive = small, poorly fitted or top-dose-only effect, or another doubt; inactive = no such curve, though single readings can be large or run the other way; cell line not stated here;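 also: phosphodiesterase inhibitor Ro 20-1724 added with compounds to block cAMP breakdown; nearly all actives have a fitted effect of over 60% in size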
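Cells in DMEM/10% FBS with G418 were pretreated with compounds in DMSO plus […] (300 uM stock) for 30 min at 37C. cAMP was measured by HTRF (cAMP-d2 plus anti-cAMP antibody-K) after 30 min at room temperature.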
12-LOX inh: inhibitors of human 12S-lipoxygenase ALOX12; Potency, µM (series often up to 108 µM), inactives show at the highest dose activity change, negative = inhibition, hits mostly inhibitors; hit rate 1.1% among 580,000; P18054; AID 1671190; purified 12hLO, xylenol orange hydroperoxide absorbance; also: % is scaled to controls: 0 for no effect and ±100 for the full control effect
Target sequence (P18054 whole entry, looked up): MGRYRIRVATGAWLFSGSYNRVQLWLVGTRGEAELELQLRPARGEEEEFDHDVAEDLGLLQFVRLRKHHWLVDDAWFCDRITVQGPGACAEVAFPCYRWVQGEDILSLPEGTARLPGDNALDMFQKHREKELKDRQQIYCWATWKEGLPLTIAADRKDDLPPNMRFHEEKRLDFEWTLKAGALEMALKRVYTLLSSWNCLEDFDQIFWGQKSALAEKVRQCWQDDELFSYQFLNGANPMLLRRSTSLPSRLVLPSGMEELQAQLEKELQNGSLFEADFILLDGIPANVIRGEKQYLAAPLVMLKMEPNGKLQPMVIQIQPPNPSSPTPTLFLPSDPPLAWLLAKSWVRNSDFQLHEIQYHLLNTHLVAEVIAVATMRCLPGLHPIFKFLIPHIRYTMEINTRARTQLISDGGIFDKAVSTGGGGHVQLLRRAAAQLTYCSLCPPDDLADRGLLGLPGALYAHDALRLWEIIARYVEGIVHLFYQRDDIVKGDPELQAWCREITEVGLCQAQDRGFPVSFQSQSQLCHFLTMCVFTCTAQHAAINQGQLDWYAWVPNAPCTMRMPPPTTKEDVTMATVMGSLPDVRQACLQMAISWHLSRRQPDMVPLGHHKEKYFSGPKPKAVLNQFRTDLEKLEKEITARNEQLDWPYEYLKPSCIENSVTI
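Purified human 12hLO (150 nM final) in 25 mM Hepes, 0.01% Triton X-100, pH 7.0 was preincubated 15 min at room temperature with compound. Then 40 uM arachidonic acid was added, 30 min. Hydroperoxide was read by Fe-XO absorbance ratio 573/405 nm.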
Active calls of the source: *; ! = a repeat was not active; [ ] = remark or other dose. Rows were chosen to be rich in hits. Some 1.6% of all compounds tested hit in one or more screens of this group. Unless noted, calls follow the shape of the dose curve; as a rule, active = well fitted curve in the direction sought with a large enough effect; inconclusive = small, poorly fitted or top-dose-only effect, or another doubt; inactive = no such curve, though single readings can be large; an effect the other way counts as inactive or inconclusive. Potency is read from the fitted curve at half-maximal effect.

What do the screens show for `CCc1nc2c(OCCC3CCCCC3)cccn2c1N(C)C(=O)c1ccc(OC)cc1`?
FUS yeast rescue: 22µM*; 12-LOX inh: inconclusive

What do the screens show for `COc1ccc(-n2c(CCC(=O)O)ccc2-c2ccc(F)cc2)c(OC)c1`?
FUS yeast rescue: inactive; gsp antagonist: 35µM*; Mito fusion act: 20%; gsp agonist: -40%; 12-LOX inh: 1%

How did Cc1scc(C(=O)NNC(=S)NCC2CCCO2)c1C (configuration not stated) do in these assays?
FUS yeast rescue: inactive; gsp antagonist: 13%; Mito fusion act: -2%; gsp agonist: 8%; 12-LOX inh: 306%[57.4 µM]

Results for Cc1cccc(S(=O)(=O)c2c(N)n(Cc3ccco3)c3nc4ccccc4nc23)c1 ?
gsp antagonist: inconclusive; Mito fusion act: 5%; gsp agonist: inconclusive; 12-LOX inh: 0%

What do the screens show for `CCOC1=CC2=C(C(=O)C(Cl)=CC2=O)[C@@H]2CN(S(=O)(=O)c3ccc(C)cc3)[C@@H](c3ccccc3)[C@H]12`?
FUS yeast rescue: inconclusive; 12-LOX inh: 0.89µM*

How did Cc1ccc(C2=NC3(CCN(C(=O)COc4ccc(Cl)cc4)CC3)ON2)cc1 do in these assays?
12-LOX inh: 4%

Results for CN(c1ccccc1)S(=O)(=O)c1cccc(NC(=O)COC(=O)c2cc(=O)c3ccccc3o2)c1 ?
12-LOX inh: -17%

Results for Cc1ccc(C)c2sc(NC(=O)c3ccc(S(=O)(=O)N(C)C)cc3)nc12 ?
12-LOX inh: -10%

What do the screens show for `C/C(=N\NC(N)=S)c1ccc2c(c1)OCCO2`?
FUS yeast rescue: inactive; gsp antagonist: 1%; Mito fusion act: -2%; gsp agonist: 5%[15.4 µM]; 12-LOX inh: inconclusive

What do the screens show for `COc1ccc(-c2nc(CSCC(=O)N3CCc4ccccc43)co2)cc1`?
12-LOX inh: 2%

Results for Cn1cccc1CNC(=O)C1c2ccccc2C(=O)N(C2CCCCC2)C12CCCC2 (configuration not stated) ?
12-LOX inh: 16%

How did COc1cc(C2C(C(=O)OC(C)C)=C(C)Nc3nc4ccccc4n32)cc(OC)c1O (configuration not stated) do in these assays?
12-LOX inh: -11%

Results for C#CCOCCOCCOCCNc1nc(N2CCN(C(=O)CCCCCCCCCCNC(=O)[C@@H](CCSC)n3cc(CCO)nn3)CC2)nc(N2CCN(C(=O)CCCCCCCCCCNC(=O)[C@H]([C@@H](C)CC)n3cc(CCCCN=C(N)N)nn3)CC2)n1 ?
FUS yeast rescue: 8.9µM*; gsp antagonist: 0%; Mito fusion act: -10%

Results for Cc1ccc(NC(=O)CN2C(=O)S/C(=C/c3ccc(-c4cccc(C(=O)O)c4)o3)C2=O)cc1 ?
FUS yeast rescue: inactive; gsp antagonist: -5%; Mito fusion act: -5%; gsp agonist: -1%; 12-LOX inh: 40µM*

How did CCOC(=O)c1c(S(=O)(=O)N2CCN(C3CCCCC3)CC2)c(C)n(C)c1C do in these assays?
FUS yeast rescue: inactive; gsp antagonist: 11%; Mito fusion act: -5%; gsp agonist: 12%; 12-LOX inh: 0%

What do the screens show for `COC(=O)[C@H](CC(C)C)NC(=O)c1cc2c(cn1)[nH]c1ccccc12`?
FUS yeast rescue: inactive; gsp antagonist: 7.9µM*; Mito fusion act: 4%; gsp agonist: inconclusive; 12-LOX inh: inconclusive

How did Cc1scc(C(=O)NCC2CCCCC2)c1C do in these assays?
12-LOX inh: 16µM*

How did O=C(N/N=C/c1coc2ccc(Cl)cc2c1=O)c1cc(O)cc(O)c1 do in these assays?
FUS yeast rescue: inactive; gsp antagonist: 1%; Mito fusion act: -3%; gsp agonist: 6%[15.4 µM]; 12-LOX inh: 45µM*

Results for COc1ccc(C(=O)NC(=S)Nc2ccc(CN3CCOCC3)cc2)cc1OC ?
FUS yeast rescue: inactive; gsp antagonist: -21%; Mito fusion act: -4%; gsp agonist: 23%; 12-LOX inh: 0%

How did Cc1nn(C)c2nc(-c3ccccn3)nc(NCc3ccc4c(c3)OCO4)c12 do in these assays?
12-LOX inh: 30%

How did Cc1cccc(-c2noc(CCC(=O)NCc3ccco3)n2)c1 do in these assays?
FUS yeast rescue: inactive; gsp antagonist: 3%; Mito fusion act: 0%; gsp agonist: 0%; 12-LOX inh: -14%

Results for N#Cc1c(O)c2c(-c3ccc(-c4ccccc4O)cc3)csc2[nH]c1=O ?
12-LOX inh: 24µM*

Results for CC(C)(C)C(=O)Nc1cc(S(=O)(=O)Nc2ccc(Cl)cc2)ccc1Cl ?
FUS yeast rescue: inactive; gsp antagonist: -16%; Mito fusion act: 18µM*; gsp agonist: -31%; 12-LOX inh: inconclusive

How did COc1ccc(-c2cc(C(=O)OCC(=O)c3ccc(C)cc3)c3cccc(Cl)c3n2)cc1 do in these assays?
FUS yeast rescue: inactive; 12-LOX inh: inconclusive

What do the screens show for `Cc1ccc(Cl)cc1NC(=O)C(C)Oc1cccc(Cl)c1` (configuration not stated)?
12-LOX inh: -44%

Results for O=C(Nc1ccccc1N1CCN(C(=O)c2ccc(Cl)cc2)CC1)c1cccc(F)c1 ?
FUS yeast rescue: inactive; gsp antagonist: inconclusive; Mito fusion act: 4%; gsp agonist: 20%; 12-LOX inh: 6%

How did Cc1cccc(NC(=O)NCCc2coc(-c3ccc(F)cc3)n2)c1 do in these assays?
12-LOX inh: 14%

Results for CCC(C)Sc1cc(-c2nc3ccc(C)cn3c2NCc2ccccc2)ccc1OC (configuration not stated) ?
FUS yeast rescue: 32µM*!; gsp antagonist: inconclusive; gsp agonist: inconclusive; 12-LOX inh: 27%

What do the screens show for `COc1ccc(NC(=O)c2cc(C)no2)cc1`?
FUS yeast rescue: inactive; gsp antagonist: 1%; Mito fusion act: -3%; gsp agonist: 26%; 12-LOX inh: 13µM*

What do the screens show for `Fc1ccc(/C=N/Nc2ccc(Cl)c(Cl)c2)cc1`?
12-LOX inh: 2.2µM*

What do the screens show for `CCCCn1nc(C(=O)NCc2ccccc2F)c2ccccc2c1=O`?
12-LOX inh: -3%

What do the screens show for `O=C(NC1CC1)c1cc(SCC(=O)N2CCOCC2)nc2ccccc12`?
12-LOX inh: 2%

What do the screens show for `CC(C)(C)C(=O)Nc1ccccc1N1CCN(C(=O)c2ccc(Cl)cc2)CC1`?
FUS yeast rescue: inconclusive; gsp antagonist: -23%; Mito fusion act: 9%; gsp agonist: -20%; 12-LOX inh: 0%

How did COC(=O)C1=C(C)OC(N)=C(C#N)C1c1ccc(OC)c(CSc2ccccn2)c1 (configuration not stated) do in these assays?
FUS yeast rescue: inactive; gsp antagonist: 50µM*; Mito fusion act: 5%; gsp agonist: 8%; 12-LOX inh: -29%

How did Cc1coc2c1C(=O)C(=O)c1c-2ccc2c1CCCC2(C)C do in these assays?
FUS yeast rescue: inactive; gsp antagonist: -12%; Mito fusion act: 4%; gsp agonist: inconclusive; 12-LOX inh: 24µM*!

What do the screens show for `CC(C)Cn1cnc2c1c(O)nc(=O)n2Cc1ccccc1`?
12-LOX inh: -25%

What do the screens show for `Cc1cc(C)c2cc(C(=O)OC(C)C(=O)N3CCC(C)CC3)[nH]c2c1` (configuration not stated)?
12-LOX inh: -63%
